From PubChem BioAssay AID1272365 (Small Molecule Screening Facility, UW Madison, 2020)
Where “and” joins values, the source holds several entries; their conditions need not be identical. Equal entries are not always repeated. About 2,600 (0.6%) of roughly 430,000 compounds were called active. Shown is part of a subset that was picked to be rich in actives. Unmarked numbers belong to inactive results. Rule as the data show it: active = inhibition mostly above about 37% (no sharp cut-off); inactive = mostly below about 20%.

system: PriA–SSB C-terminal tail interaction (Klebsiella pneumoniae); test: blocks PriA binding to SSB C-terminal tail, primary screen, biochemical, AlphaScreen (AID 1272365); settings: AlphaScreen SSBct-PriA binding, biotinylated peptide; at 33 µM, active compounds read high;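 as to inhibition: plate controls were negative control peptide for no effect and reference peptide for full effect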

| SMILES | inhibition |
| --- | --- |
| COc1cc(Nc2ccc(NS(=O)(=O)c3ccccc3Cl)cc2)nc(C)n1 | 5% |
| Cc1cccc(CCNS(=O)(=O)c2ccc3c(c2)NC(=O)CO3)c1 | 1.31% |
| Cc1cc(-c2nnc(NC(=O)Cc3ccccc3)o2)n(C)n1 | 14% |
| Cc1cc(C)c(S(=O)(=O)Nc2ccc3c(c2)CCCN3C(=O)c2ccco2)c(C)c1 | 0% |
| COC(=O)c1ccc(S(=O)(=O)NCC2(c3ccc(F)cc3)CC2)cc1 | -24% |
| O=C(c1cccs1)c1ccc(CNS(=O)(=O)CCOc2ccccc2)s1 | -4% |
| O=[N+]([O-])c1cc(C(F)(F)F)ccc1NN=C1CCCC1 | 43.5% (active) |
| O=C(COc1ccccc1F)NNC(=O)c1ccc(N2CCCCC2)c([N+](=O)[O-])c1 | 13.6% |
| O=C(NNC(=O)c1ccccc1[N+](=O)[O-])Nc1ccccc1C(F)(F)F | -2.15% |
| Cc1c(C(=O)O)cccc1-c1ccc(C=NNc2ccc(Br)cc2)o1 | 0.6% |
| COc1ccc(NC(=O)Cn2ncn3nc(-c4ccc(F)cc4)cc3c2=O)cc1Cl | 6% |
| OC(COCc1ccco1)CN1CCN(c2ccccc2)CC1 (configuration not stated) | -2.32% |
| COc1ccc(/C=N/Nc2ccccc2[N+](=O)[O-])c(C(=O)O)c1OC | inactive |
| COc1ccccc1CNC(=O)CSc1nc2c(-c3ccccc3)c[nH]c2c(=O)n1C1CC1 | -8% |
| Cc1c(S(=O)(=O)CCNC(=O)NCc2cccs2)c2ccccc2n1C | -1% |
| CCOc1ccc(N(CC)S(=O)(=O)c2cccc3nsnc23)cc1 | 4.13% |
| O=C(COC(=O)c1cccc(I)c1)c1ccc([N+](=O)[O-])cc1 | 38% (active) |
| O=C(Nc1nc(-c2ccc(Cl)cc2Cl)cs1)c1ccc(N2C(=O)CCC2=O)cc1 | 64% (active) |
| c1ccc(-c2nnc3c4ccccc4c4ccccc4c3n2)nc1 | 81% (active) |
| O=C(C[C@H]1C/C=C/CCCC(=O)OC[C@H]2CCCN2C1=O)NCCO | -5.28% |
| CCCN1CCCc2cc(CCNC(=O)c3ccco3)ccc21 | 56% (active) |
| NC(=O)c1ccccc1NC(=O)c1cccn(Cc2cccc(F)c2)c1=O | 4% |
| CC(C)NC(=O)c1ccc(Sc2ccccc2)c([N+](=O)[O-])c1 | -10.4% |
| O=C(CSc1cccc2cccnc12)Nc1ccc(Br)cc1 | 27.6% |
| O=C(CN1C(=O)COc2ccccc21)Nc1ccc(F)cc1 | 48.3% (active) |

| SMILES | inhibition |
| --- | --- |
| c1ccc(OCc2nc(-c3ccccn3)n[nH]2)cc1 | 104% (active) |
| CC1CCN(c2oc(-c3ccccc3F)nc2C#N)CC1 | 42.8% (active) |
| Cc1cc(C)c(C#N)c(SCCC(=O)NCCc2ccccc2)n1 | 0% |
| CN(c1ccccc1)c1ccc([N+](=O)[O-])c2nonc12 | 32.9% |
| Cc1cc(NC(=O)COC(=O)COc2ccc(Cl)cc2C)c([N+](=O)[O-])cc1C | 10.3% |
| O=C1c2ccccc2C(=O)c2c1cccc2N1CCN(C/C=C/c2ccccc2)CC1 | 68.2% (active) |
| O=c1oc2ccccc2cc1-c1nc(-c2ccncc2)n[nH]1 | 0% |
| O=C(NCc1ccc2c(c1)OCO2)C(=O)NC[C@H](O)c1cccc2ccccc12 | -1% |
| Cc1c(NC(=O)CSc2cccc3cccnc23)c(=O)n(-c2ccccc2)n1C | 96% (active) |
| Cn1ccnc1SCC1CCN(C(=O)c2nc3ccccc3s2)CC1 | 39% (active) |
| O=C(CCN1C(=O)C2C3C=CC(C3)C2C1=O)Nc1ccccc1F (configuration not stated) | -14.1% |
| N#CC1=C(N)Oc2c(sc3ccccc23)C1c1ccco1 (configuration not stated) | 2.22% |
| COc1cc(NC(=O)CSc2ccc(-c3cccnc3)nn2)cc(OC)c1 | 6.7% |
| COc1ccc(-n2nnc(C(=O)OCc3ccccc3C)c2C)cc1 | -5% |
| Cc1ccc(OCC(=O)Oc2ccccc2[N+](=O)[O-])cc1 | -0.19% |
| Cc1ccc(C)c(CSc2nnc3n(C)c(=O)c4ccc(C(=O)NC5CCCC5)cc4n23)c1 | 0% |
| O=C(NCc1cncc(-c2cccs2)c1)c1ccc2ncsc2c1 | -4% |
| CN1CCCc2cc(CCNC(=O)c3ccc(Br)cc3)ccc21 | 18% and -16% |
| Cc1nnc(NC(=O)CSc2nnc(-c3ccccc3C)o2)s1 | 11% |
| CC1CCN(C(=O)Cn2c(-c3ccncc3)nc3ccccc32)CC1 | 4% |
| Cc1cc(=O)[nH]c(-n2nc(C)c(CCC(=O)Nc3ccc(Cl)cc3)c2C)n1 | -4% |
| O=C(Cc1csc(SCc2ccc(Cl)cc2)n1)Nc1ccc2c(c1)OCO2 | 1% |
| CCn1cc(NC(=O)N2CCc3ccccc32)c2ccccc21 | 40% (active) |
| COc1ccc(C=Nc2cccc3ncccc23)cc1 | 86.5% (active) |
| O=C(CSc1nnc(-c2ccc3c(c2)OCCO3)o1)Nc1nc(-c2ccccc2)cs1 | -3% |

| SMILES | inhibition |
| --- | --- |
| COc1cc(NS(=O)(=O)c2ccc(NC(=O)c3cc4c(ccc5ccccc54)oc3=O)cc2)ncn1 | -16% |
| N#Cc1nc(-c2ccco2)oc1N1CCN(C(=O)c2ccccc2F)CC1 | 9% |
| COc1ccc(NC(=O)COC(=O)Cn2c(C)nc3ccccc32)cc1OC | -8.33% |
| O=C(Cn1nc(-c2ccc(F)cc2)c2sc(N3CCCC3)nc2c1=O)NCc1ccccc1Cl | -4% |
| FC(F)Sc1ccc(-c2csc(Nc3ccccc3)n2)cc1 | -4% |
| Cc1cccc(C(=O)Nc2nnc(Cc3c[nH]c4ccccc34)s2)c1 | 6.73% |
| CCc1nc(-c2ccc(N3CCN(C(=O)c4cc5cccc(OC)c5o4)CC3)nc2)no1 | -1% |
| COCCN(Cc1ccncc1)C(=O)c1ccco1 | -8% |
| O=C(OCC(=O)N1CCc2ccccc21)c1ccc([N+](=O)[O-])cc1 | -10.4% |
| O=C(NC(=S)Nc1ccccc1C(=O)O)c1ccc(-c2ccc(Br)cc2)o1 | 3.73% |
| O=C(O)C(NC(=O)c1ccc(Cl)cc1)=C(Cl)Cl | -6% |
| Fc1cc(Br)ccc1NC(=S)Nc1cccnc1 | -8.39% |
| Oc1ccc(CN2CCCCCC2)c2cccnc12 | 124% (active) |
| COc1ccc(C)cc1NC(=O)Cc1cc(=O)[nH]c(SCc2ccc(F)cc2)n1 | -4% |
| C=CCOc1ccc(C(O)=C2C(=O)C(=O)N(CCOC)C2c2cccnc2)cc1 (configuration not stated) | 0.46% |
| CCOc1ccc(-c2ccc(=O)n(CC(=O)N3CCOCC3)n2)cc1 | -1% |
| O=C(Cc1cc(-c2ccc3c(c2)OCO3)on1)Nc1ccc(OC(F)(F)F)cc1 | 1% |
| CS(=O)(=O)N1CCCC(C(=O)Nc2nc(-c3nc4ccccc4s3)cs2)C1 (configuration not stated) | -20% |
| Cc1ccc(NS(=O)(=O)c2ccc(N/N=C/c3ccccc3OCC(=O)O)c([N+](=O)[O-])c2)c(C)c1 | active |
| COc1cc(N2CCN(C(=O)Nc3ccc(F)c(Cl)c3)CC2)nc(C)n1 | -8% |
| Cn1c(-c2ccc(F)cc2)cnc1SCC(=O)NNC(=O)Cc1ccccc1 | -3.92% |
| O[C@H](c1ccncc1)c1c(-c2ccccc2)[nH]c2ccccc12 | 2% |
| COC(=O)c1ccc(NC(=O)C2CCCN(c3ccc(-c4ccc(F)cc4)nn3)C2)cc1 (configuration not stated) | -17% |
| CC(C)CS(=O)(=O)C1CN(C(=O)c2ccc3nsnc3c2)C1 | -14% |
| Cc1ccc(SCCC(=O)Nc2nc(-c3ccc4c(c3)OCCO4)cs2)cc1 | 8% |

| SMILES | inhibition |
| --- | --- |
| CS(=O)(=O)c1ccccc1C(=O)N1CCN(c2ccccc2)CC1 | 0% |
| O=C(Cc1ccc(F)cc1)NCCn1nc(C(F)(F)F)c2c1CCCC2 | 10% |
| Cc1ccc2cccc(C(=O)N3CC(S(=O)(=O)Cc4ccco4)C3)c2n1 | -1% |
| CCCOc1ccc(-c2nc(C#N)c(N3CCCCC3)o2)cc1 | 90% (active) |
| c1ccc(-c2ccc(-c3csc4ncnc(N5CCCCCC5)c34)cc2)cc1 | -3% |
| COc1ccc(Cn2c(CO)cnc2SCC(=O)Nc2cccc3ccccc23)cc1 | 41% (active) |
| CCOc1ccc(-c2cn(S(=O)(=O)c3cccc4nsnc34)nc2N)cc1 | 40.5% (active) |
| O=C(NN=Cc1cccc2ccccc12)c1cccnc1 | -10.5% |
| Brc1ccc(CSc2nnc3ccc(-c4ccccn4)nn23)cc1 | -17% |
| NC(=O)c1ccccc1OCC#CCNS(=O)(=O)Cc1ccc(Cl)cc1 | -1% |
| CCCCn1c(NS(=O)(=O)c2ccc(Cl)cc2)c(S(=O)(=O)c2ccc(C)cc2)c2nc3ccccc3nc21 | 54.8% |
| CN1CCC(=O)N([C@H](CO)Cc2ccccc2)CC1 | -2.41% |
| Clc1cccc(N=C2NN=C(c3ccc4c(c3)OCCO4)CS2)c1 | 44.3% (active) |
| O=C(Nc1cccc(-c2nc3ccccc3s2)c1)c1ccc([N+](=O)[O-])cc1 | -2% |
| COc1cc(/C=C2\Oc3cc(OCC(=O)O)ccc3C2=O)cc(OC)c1OC | -2% |
| CNC(=S)NN=C(C)c1cccc(C(F)(F)F)c1 | -4.78% |
| Cc1ccc(NC2=NC(c3ccccc3)n3c(nc(C)cc3=O)N2)cc1 (configuration not stated) | -5.57% |
| CC(=O)N1N=C(c2ccncc2)OC1(Cc1ccccc1)Cc1ccccc1 | -8.22% |
| COC(=O)c1ccccc1NC(=O)c1snnc1C | -11% |
| Cc1cc(NC(=O)C(=O)NCc2cccnc2)ccc1N1CCCC1=O | 0% |
| Cc1ccc(CN2CC(C(=O)N3CCN(S(=O)(=O)c4ccccc4)CC3)CC2=O)cc1 (configuration not stated) | -17.9% |
| O=S(=O)(Nc1ccc(Nc2ccc(-n3cccn3)nn2)cc1)c1ccccc1Cl | 100% (active) |
